Experimental data: PubChem BioAssay AID2006 (Sanford-Burnham Center for Chemical Genomics, 2009)
Hit rate of the full screen: of about 290,000 compounds, about 1,000 (0.34%) were called active. Rule as the data show it: active = inhibition above about 50% (passing the limit was not always enough); inconclusive = no clear call, values can overlap the other calls. Many of the other results were omitted from the sample, so actives are more common in it than they were.

Molecular target: SUMO-conjugating enzyme UBC9 (Homo sapiens) (UniProt P63279)
Test: blockers of SAE1/SAE2–UBC9 SUMO transfer – biochemical, HTRF, uHTS, primary screen (AID 2006)
Details: HTRF SUMOylation assay, SAE1/SAE2 + UBC9, in vitro, at 35 µM, stronger effect = higher value

SUMO-conjugating enzyme UBC9 (Homo sapiens), sequence (P63279 whole entry, looked up): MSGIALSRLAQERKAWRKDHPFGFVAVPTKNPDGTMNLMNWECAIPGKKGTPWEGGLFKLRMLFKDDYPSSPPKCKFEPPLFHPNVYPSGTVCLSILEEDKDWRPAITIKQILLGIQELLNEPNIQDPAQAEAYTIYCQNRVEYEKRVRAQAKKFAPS

Compound	inhibition	inhibition (average of repeat tests) [%]
Cc1cccc(C(=O)Nc2ccc(Oc3cnccn3)cc2)c1	10.4% (inactive)	
COc1ccc(C2NC(=O)N(C)C(C)=C2[N+](=O)[O-])cc1 (centres undefined)	-5.6% (inactive)	
COc1ccc(NC(=O)CC(NC(C)c2ccccc2)C(=O)O)cc1 (centres undefined)	6.5% (inactive)	
COc1cc(C(=O)Nn2c(CC(C)C)nc3ccccc3c2=O)cc(OC)c1OC	7.6% (inactive)	
O=C(NCCN1CCCC(O)C1)c1cc(COc2c(F)cccc2F)on1 (centres undefined)	1.7% (inactive)	
CCOC(=O)c1c(C)[nH]c2c1-c1ccccc1C(=O)C2=O	86.9% (active)	
Cc1ccnc(NS(=O)(=O)c2ccc(NC(=O)c3oc4ccc(F)cc4c3C)cc2)n1	15.4% (inactive)	
COc1ccccc1NC(=O)CSc1nc2sc3c(c2c(=O)n1-c1ccccc1)CCN(C)C3	-8.5% (inactive)	
CCc1ccc(-c2nc(SCC(=O)NC3CCCC3)n[nH]2)cc1	-14.4% (inactive)	
Cc1ccc(NS(=O)(=O)c2ccc(-c3coc(C)n3)cc2)c(C)c1	-8.6% (inactive)	
CCc1ccc(-c2cc(C(=O)NCc3ccco3)c3ccccc3n2)s1	59.3% (active)	
CC(C)[C@H](NC(=O)OCc1ccccc1)C(=O)OCc1ccccc1	-16.4% (inactive)	
CC1CCCCC1NC(=O)CO/N=C/c1ccc(OC(F)F)cc1 (centres undefined)	-15.8% (inactive)	
O=c1oc2cc(O)ccc2cc1-c1ccc(F)cc1	50.3% (active)	56
COc1ccc(NC(=O)CN(C)CC(=O)Nc2cccc(C(F)(F)F)c2)cc1	0.2% (inactive)	
CC(C)(C)OC(=O)c1c(N)n(CCCN2CCCC2=O)c2nc3ccccc3nc12	62.9% (active)	40.3
CC1CCN(S(=O)(=O)c2ccc3c(c2)n(C)c(=O)n3C)CC1	6.7% (inactive)	
CCc1ccc(C(=O)NC(=S)Nc2ccccc2N2CCOCC2)cc1	-0.7% (inactive)	
Cc1c(-c2cccc(Cl)c2)nc2ccccc2c1C(=O)OCC(=O)N(C)C1CCS(=O)(=O)C1 (centres undefined)	0.4% (inactive)	
CCn1cc(CN2CCN(CC(C)(C)C)C(CCO)C2)c2ccccc21 (centres undefined)	5.7% (inactive)	
COc1cccc(S(=O)(=O)NCc2ccc(C(=O)NCc3ccccn3)cc2)c1	0.6% (inactive)	
CCCCNC(=O)N(O)C1N(/N=C/c2ccc(N(C)C)cc2)C(=S)SC1(C)C (centres undefined)	6.7% (inactive)	
COCCNC(=O)Nc1ccc2nc(-c3ccco3)c(-c3ccco3)nc2c1	95.3% (active)	62.6

Compound	inhibition	inhibition (average of repeat tests) [%]
CCC(=O)Nc1c(S(=O)(=O)c2ccccc2)c2nc3ccccc3nc2n1Cc1ccccc1	98.2% (active)	
CCN(CC)CCCNC(=S)N(CCO)Cc1cc2cc3c(cc2[nH]c1=O)OCO3	18.4% (inactive)	
Cc1c(Cl)cccc1NC(=O)CCC(=O)N/N=C/c1ccco1	-5.3% (inactive)	
O=c1c(-c2ccccc2)coc2cc(O)ccc12	20.1% (inactive)	
O=C(Nc1ccc(S(=O)(=O)Nc2nccs2)cc1)c1cc(-c2ccncc2)nc2ccccc12	50% (active)	
Cc1c(Cc2ccccc2)c(=O)oc2cc(OCC(N)=O)ccc12	3.3% (inactive)	
CCc1nccn1CCC(=O)N1CCCC(N2CCN(c3ccccc3F)CC2)C1 (centres undefined)	4.2% (inactive)	
CC1CCCCN1C(=O)CCS(=O)(=O)Cc1ccccc1 (centres undefined)	18.6% (inactive)	
O=C(COC(=O)c1cccs1)Nc1ccccc1Cl	-14.2% (inactive)	
O=C(NCc1ccccc1Cl)C1CCCN1S(=O)(=O)c1ccc(F)cc1 (centres undefined)	9.8% (inactive)	
CC1=C(C(=O)OC2CCCCC2)C(c2cccnc2)n2ncnc2N1 (centres undefined)	-7.1% (inactive)	
O=C(Nc1ccccc1Cl)Nn1cnnc1	10.4% (inactive)	
CCCCN(C)CCCNC(=O)c1cc(-c2cccs2)nc2ccccc12	20.3% (inactive)	
COC(=O)c1cccc(C(=O)N2CCC(CCC(=O)NCc3ccc(F)cc3)CC2)c1	7.8% (inactive)	
CC(CC(=O)N1CCN(S(=O)(=O)c2ccccc2)CC1)n1cncn1 (centres undefined)	14.6% (inactive)	
Cc1c(C)c2c(OCC(=O)N[C@@H](C(=O)O)c3ccccc3)cc3c(c2oc1=O)CCC(C)(C)O3	44% (inactive)	
COc1ccc(CN2CCNC(=O)C2CC(=O)NCc2cn[nH]c2-c2ccccc2)c(F)c1 (centres undefined)	-2.8% (inactive)	
Cc1cccc(OCC(O)Cn2c(N3CCCCC3)nc3c2c(=O)[nH]c(=O)n3C)c1 (centres undefined)	20.6% (inactive)	
CCOC(=O)c1sc2nc(CSc3ccccc3)[nH]c(=O)c2c1C	25.9% (inactive)	
CCOC(=O)c1c(-c2ccccc2)oc2cc(Br)c(O)cc12	6.4% (inactive)	
CN(C)[C@@H]1C(=O)C(C(N)=O)=C(O)[C@@]2(O)C(=O)C3=C(O)c4c(O)ccc(Cl)c4[C@@H](O)[C@H]3C[C@@H]12	62.8% (active)	
Cc1ccc(N=C2NC(=O)/C(=C/C=C/c3ccco3)S2)cc1C	54.8% (active)	
CCOC(=O)c1c(C)[nH]c(C(=O)NCc2ccccc2OC)c1C	21.6% (inactive)	

Compound	inhibition	inhibition (average of repeat tests) [%]
CCOC(=O)CN(C(=O)COc1nc(C)cc(C)c1C#N)c1ccc(Cl)cc1	16.2% (inactive)	
Cc1ccc(/C=C/C(=O)Nc2cc(S(=O)(=O)N3CCCCCC3)ccc2OCC(F)(F)F)o1	25.6% (inactive)	
CC(C)c1nnc(NC(=O)CCC(=O)N2CCN(c3cccc(Cl)c3)CC2)s1	1.4% (inactive)	
Cc1ccc(Nc2nc(Cl)c(C=O)s2)cc1	16.9% (inactive)	
c1coc(-c2nc3nc4ccccc4n3nc2-c2ccco2)c1	90.5% (active)	
CCN(CC)CCn1c(N)c(S(=O)(=O)c2ccccc2)c2nc3ccccc3nc21	11.7% (inactive)	
Cc1cccc(N(CC(=O)N=Nc2c(O)[nH]c3ccccc23)S(C)(=O)=O)c1C	-5.8% (inactive)	
O=c1c(/C=N/O)coc2ccc(Cl)cc12	8.4% (inactive)	
CCN1CC=C2C(C#N)=C(N)C(C#N)(C#N)[C@H](c3ccoc3)[C@H]2C1	67.7% (active)	
COc1ccc(CN2CC(C(=O)NCCc3ccc(Cl)cc3)CC2=O)cc1 (centres undefined)	10.3% (inactive)	
COc1cc2c(cc1OC)C(C(=O)Nc1cc(C)c(OC)c(C)c1)CC(=O)N2 (centres undefined)	1.4% (inactive)	
CCC(=O)Nc1nnc(S(=O)(=O)N(CC(C)C)c2ccccc2)s1	-0.8% (inactive)	
COc1ccc(C(=O)Nc2ncc3c(n2)-c2ccccc2CC3)cc1	6% (inactive)	
Cc1ccc(N2NC(=O)/C(=C/C=C/c3ccco3)C2=O)cc1C	-18.1% (inactive)	
O=[N+]([O-])c1c(NCCO)cc(Sc2nc3ccccc3s2)c2nonc12	90.1% (active)	
Cc1c(C)c(C)c(S(=O)(=O)N2CCC3(CC2)OCCO3)c(C)c1C	0.4% (inactive)	
COCCOC(=O)C1=C(C)Nc2nc(C)nn2C1c1ccccc1 (centres undefined)	-5% (inactive)	
Cc1cccc(C)c1N1C(=O)CN(Cc2ccccc2)C1=S	3.1% (inactive)	
O=C(N/N=C/c1cc(Cl)cc([N+](=O)[O-])c1O)C(O)(c1ccccc1)c1ccccc1	-22% (inactive)	
COCCNC(=O)c1ccc2nc(Cc3ccc(OC)c(OC)c3)oc2c1	4.2% (inactive)	
CCC(CC)C(=O)Nc1ccc(S(=O)(=O)Nc2nccs2)cc1	14.7% (inactive)	
O=C(CN1CCN(S(=O)(=O)c2ccc(F)cc2)CC1)NC1CC1	8.8% (inactive)	
COc1ccc2c(C)c(CCC(=O)NC3CC3)c(=O)oc2c1C	15.9% (inactive)	

Compound	inhibition	inhibition (average of repeat tests) [%]
COc1ccc2oc(=O)c(C(=O)NCc3ccccn3)cc2c1	31.2% (inactive)	
Nc1ccc2nc3c(=O)[nH]c(=S)[nH]c3nc2c1	93.4% (active)	
COC(=O)c1nc2n(n1)C(c1ccc([N+](=O)[O-])cc1)C(C(=O)Nc1ccc(Cl)cc1)=C(C)N2 (centres undefined)	56.7% (active)	44.5
CCc1nn(CCCC(=O)NC(C)c2ccccc2)c(=O)c2cc3occc3n12 (centres undefined)	10.2% (inactive)	
CC(=O)N/C(=N/c1nc(C)cc(C)n1)Nc1ccc(F)cc1F	10.8% (inactive)	
COc1cc(/C(=C/c2ccccc2)c2ccccc2)c2c(c1)oc1ccccc12	12.7% (inactive)	
Oc1ccc(C2Nc3cccc4cccc(c34)N2)cc1	31.7% (inactive)	
COc1ccc(N2CCN(C3CCCCC3NS(=O)(=O)c3ccccc3)CC2)cc1 (centres undefined)	-12.9% (inactive)	
COc1ccc(CCNC(=O)CCCCCNC(=O)N2CCn3c2nc2ccccc23)cc1OC	15.4% (inactive)	
CC(C)c1ccc2c(c1)c(SC(C)(C)C)c(CC(C)(C)C(=O)O)n2Cc1ccc(Cl)cc1	52.2% (active)	
CN1CCN(c2ccc(S(=O)(=O)Nc3ccccc3)cc2[N+](=O)[O-])CC1	21.3% (inactive)	
O=C(CN1CCC(NC(=O)C2CC2)CC1)Nc1ccccc1[N+](=O)[O-]	2.3% (inactive)	
COc1ccc(-n2nc(C(=O)NCC(=O)N3CCC(C(N)=O)CC3)c3ccccc3c2=O)cc1OC	-4.6% (inactive)	
CCOc1ccc(NC(=O)CN2CCN(CC(=O)Nc3ccc(OC)cc3)CC2)cc1	-4.3% (inactive)	
O=C(Cc1c(Cl)cccc1Cl)NC1CC1	11% (inactive)	
CC(=O)N1c2ccc(S(=O)(=O)N3CCCC(C(=O)Nc4cccc(F)c4)C3)cc2CC1C (centres undefined)	12.3% (inactive)	
Cc1ccccc1N1CCN(C2CCCN(C(=O)c3cn4c(C)cccc4n3)C2)CC1 (centres undefined)	-1.6% (inactive)	
Cc1ccc(OCc2n[nH]c(=S)n2-c2ccc(C)cc2)cc1	3.7% (inactive)	
CCCCCCNS(=O)(=O)c1ccccc1Br	21.7% (inactive)	
CCc1nnc(NC(=O)/C=C/c2ccc(C)o2)s1	7.9% (inactive)	
Cc1ccc(C)c(NC(=O)NNC(=O)c2ccc3ccccc3c2O)c1	4.2% (inactive)	
